Compound activity (PubChem)
Sampled rows, rich in hits. Any-hit rate of the full collection: about 6%.
DRD3 antagonist – blocks the human D3 dopamine receptor. P35462. D3R cells, DiscoveRx beta-arrestin luminescence, antagonist mode; stronger effect = lower value. max response, negative = inhibition, %. 2.5% of 360,000 active. AID 652054; in the data active means max response below about -50%; inconclusive means no clear call, values can overlap the other calls; further: on the % scale 0 is the no-effect control and ±100 the full control effect
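Cells plated overnight at 1500 cells/well, then exposed to library compounds with dopamine controls for 90 minutes at 37 degrees C. DiscoveRx reagent added for 30–60 minutes at room temperature; luminescence read, quantitative HTS format.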
D3 ag – agonists of human D3 dopamine receptor; P35462; D3R DiscoveRx beta-arrestin cells, luminescence, 90 min; max activation, %; 0.58% of 410,000 active; in the data active means max activation above about 30%; further: 0% is about no effect
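Agonist mode: compounds and dopamine controls were applied to plated cells for 90 min at 37 degrees C after an overnight attachment at 1500 cells/well. Luminescent read-out followed 30 - 60 minutes at room temperature with DiscoveRx detection reagent.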
D1 ag – agonists of human D1 dopamine receptor; HEK293 T-REx D1 cells, calcium flux, agonist mode; activation, % at 2 µM; 1% of 360,000 active; in the data active means activation above about 30%; further: 0% is about no effect
Target sequence (P21728 whole entry, looked up): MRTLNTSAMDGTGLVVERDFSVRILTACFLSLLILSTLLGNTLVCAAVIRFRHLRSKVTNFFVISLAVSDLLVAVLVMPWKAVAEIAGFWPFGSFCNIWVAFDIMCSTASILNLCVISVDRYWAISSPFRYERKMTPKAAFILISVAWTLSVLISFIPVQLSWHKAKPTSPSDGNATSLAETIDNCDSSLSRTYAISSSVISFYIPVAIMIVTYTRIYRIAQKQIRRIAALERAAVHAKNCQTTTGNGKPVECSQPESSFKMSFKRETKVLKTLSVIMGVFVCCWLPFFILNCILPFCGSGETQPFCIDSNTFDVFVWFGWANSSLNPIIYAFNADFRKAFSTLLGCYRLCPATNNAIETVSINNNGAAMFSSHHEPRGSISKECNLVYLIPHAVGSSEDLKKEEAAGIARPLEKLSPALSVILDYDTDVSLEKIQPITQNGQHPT
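Inducible HEK293 T-REx D1 cells, force-coupled to calcium signalling, were plated at 4000 cells/well with tetracycline and held overnight at 30 C. After no-wash calcium dye loading, compound-evoked calcium rise over 180 s flagged agonists.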
D1 potentiator – enhances dopamine response at the human D1 receptor. potentiation, % at 10 µM. HEK293 TREx D1 cells, calcium flux, dopamine EC20 potentiation. P21728. 0.036% of 360,000 active; in the data active means potentiation above about 30%; further: 0% is about no effect
D1 antag – blocks dopamine activation of the human D1 receptor; 3.2% of 360,000 active; AID 504652; P21728; activity change, negative = inhibition, % at 10 µM; HEK293 TREx D1 cells, calcium flux, dopamine EC80; stronger effect = lower value; in the data active means activity change below about -30%; further: on the % scale 0 is the no-effect control and ±100 the full control effect
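Compound effects on dopamine-evoked calcium signalling were measured in tetracycline-induced HEK293 Trex D1 cells. Dopamine at EC80 followed a 180 s compound pre-read, and fluorescence was tracked kinetically for 180 s more.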
The depositor's hits bear a star; ? = inconclusive; nt = no result shown.

SMILES	DRD3 antagonist	D3 ag	D1 ag	D1 potentiator	D1 antag
CC1=CC(C)(C)Nc2ccc(OS(=O)(=O)c3ccc(C)cc3)cc21	17	0	9	3	4
Cc1ccc(-n2c(=S)[nH]c3nc4c(cc3c2=O)COC(C)(C)C4)cc1	-9	-5	1	-10	-48*
Cc1ccc2nc(SCC(=O)c3c(C)[nH]c4ccccc34)[nH]c2c1	16	4	12	-5	-7
O=C(CCNS(=O)(=O)c1ccc(Br)cc1)NC1CCC(O)CC1 (configuration not stated)	8	1	2	-4	-31*
COc1cc(-c2nc(-c3ccc(NC(=O)c4ccc(Br)o4)cc3)no2)cc(OC)c1OC	39	105*	3	-1	1
C(=C\c1ccccc1)/CN1CCN(c2ncnc3c2oc2ccccc23)CC1	8	40*	9	-4	-10
O=c1[nH]c2ccc(NCc3ccc(-c4ccc(Br)cc4)o3)cc2[nH]1	nt	21	0	-2	-7
CC(=O)NC(c1cccc([N+](=O)[O-])c1)c1c(OC(C)=O)ccc2ccccc12 (configuration not stated)	-68*	-7	nt	nt	nt
CCNC(=S)Nc1cccc(NC(=O)c2ccccc2O)c1	-10	2	1	-3	-36*
CCN1CCN(C(=O)C2CCN(C(=O)c3cc4sccc4n3CC)CC2)CC1	0	-7	4	3	0
Cc1ccc(NC(=O)c2ccc(Nc3c([N+](=O)[O-])cc([N+](=O)[O-])cc3[N+](=O)[O-])cc2)cc1	-77*	-16	15	0	-26
COc1cc(C(=O)NC(c2ccc(Cl)cc2)c2cc(Cl)c3cccnc3c2O)cc(OC)c1OC (configuration not stated)	nt	4	5	1	5
Oc1cccc(-c2c3nc(c(-c4cccc(O)c4)c4ccc([nH]4)c(-c4cccc(O)c4)c4nc(c(-c5cccc(O)c5)c5ccc2[nH]5)CC4)C=C3)c1	nt	-11	nt	nt	nt
CC1CC1c1ccc(/C=C(\C#N)C(=O)Nc2cc(Cl)ccc2Cl)o1 (configuration not stated)	12	-4	24	-9	-9
CC1(C)S[C@@H]2[C@H](NC(=O)C(C(=O)Oc3ccc4c(c3)CCC4)c3ccccc3)C(=O)N2[C@H]1C(=O)O (some centres not stated)	nt	-11	nt	nt	nt
Cc1ccc(CCNS(=O)(=O)c2cc(-c3cc(C)no3)ccc2C)cc1	nt	8	7	-3	-12
COc1ccc(N2C(=O)NC3CC2(C)Oc2ccccc23)cc1 (configuration not stated)	8	8	0	-7	-39*
N#CC(C#N)=C1C=CC=CN1/C(=C\c1ccco1)C(=O)c1ccc(-c2ccccc2)cc1	-92*	-11	1	-5	-20
Cc1cccc(C(=O)Nc2nc3nc(-c4ccccc4)cc(=O)n3[nH]2)c1	nt	6	1	-2	10
COc1ccccc1CNC(=O)c1cnc2sccn2c1=O	-5	2	3	-12	-40*
Cc1cc(C)c(NC(=O)CSC2=Nc3ccccc3C3=NC(CC(=O)NCc4cccs4)C(=O)N23)c(C)c1 (configuration not stated)	nt	9	-1	0	4
COCCNC(=O)CN1C(=O)CCn2nc(-c3cn(C)c4ccccc34)cc21	nt	-13	2	2	11
C=Cc1ccc(CSc2nnc(C)n3c2cc2occc23)cc1	nt	-5	4	-2	6
CCCCN(C=O)c1c(CC)nc2ccc(C(=O)NCc3ccccc3OC)cn12	-51*	2	nt	nt	nt
O=C(O)CC/C(=N\Nc1ccc(S(=O)(=O)N2CCCC2)cc1[N+](=O)[O-])c1cccs1	-28	-6	0	-1	-9
SMILES	DRD3 antagonist	D3 ag	D1 ag	D1 potentiator	D1 antag
C[C@@H](CN1CCC(Cc2ccccc2)CC1)[C@@H](O)c1ccc(O)cc1	-12	0	7	-6	-33*
COc1ccccc1-n1cnc2cc(NCc3cccs3)ccc21	-28	-7	-1	2	-19
CN(Cc1ccco1)c1ncnc2ccc(-c3ccc4c(c3)OCCO4)cc12	nt	nt	0	-2	4
COc1ccccc1N/C(N)=N/c1nc(C)cc(C)n1	9	0	3	-13	-34*
COc1ccccc1N1CCN(S(=O)(=O)CCNC(=O)C(c2ccccc2)c2ccccc2)CC1	nt	3	1	-1	-9
CNCCCCOc1ccc(C(C)(C)C)cc1Cl	-50*	-17	27	0	10
COc1ccc(NC(=O)Nc2cc(C)ccc2OC)cc1	-6	-2	1	-6	-32*
CN(C)CCCN(C(=O)CCOc1ccccc1)c1nc2c(F)cccc2s1	-99*	-14	9	2	5
CCNC(=O)C1CCN(S(=O)(=O)c2ccc3c(c2)CCCN3C(C)=O)CC1	nt	9	1	-1	2
O=C(O)c1ccccc1C=NNc1ccc([N+](=O)[O-])cn1	-2	-3	nt	nt	nt
COc1ccccc1C1CCN(Cc2cccc(C(=O)N3CCC(O)CC3)c2)CC1	-110*	-3	1	-6	1
Cc1cc(=O)oc2cc(OCc3ccc(C(=O)N4CCN(c5ccccc5)CC4)cc3)ccc12	15	26	1	-4	-37*
COC(=O)c1ccc(NC(=O)COC(=O)c2nc3nccc(C)n3n2)cc1	14	8	4	-2	-35*
CCOC(=O)C(C)NC(=O)c1cc2c(=O)[nH]c3ccc(C)cc3c2s1 (configuration not stated)	nt	5	1	-4	-7
O=S(=O)(c1ccc(Cl)nc1)N1CCCCC1	-10	-9	2	-5	9
O=C(NNC1=Nc2cccc3cccc1c23)c1ccc(Br)cc1	-97*	-12	21	-4	2
NC(=O)CC(NC(=O)Cc1cccc2ccccc12)c1ccc(N2CCCCCC2)c([N+](=O)[O-])c1 (configuration not stated)	-68*	-37	0	7	13
OCCC1CN(Cc2cc3c(cc2Cl)OCO3)CCN1C1CCCCC1 (configuration not stated)	-12	-11	2	4	4
Cc1ccc(-n2nnc3c(=O)n(CC(=O)N4CCOCC4)cnc32)cc1	-53*	-8	-3	1	5
CCOCCCN1C(=O)c2[nH]nc(-c3ccccc3O)c2C1c1ccc(CC)cc1 (configuration not stated)	nt	-7	-1	10	4
Cn1nc(C(F)(F)F)c(-c2ccc(F)cc2)c1NC(=O)Nc1ccc(F)cc1	-9	-9	31*	-12	-67*
